Measured values reported in the supplement of paper PMC10849652.
About 7,900 targets were measured; listed, in parts, are those with a hit and a random draw of the rest. About 0.6% of all pairs of compound and target were hits. Unmarked numbers belong to inactive results.

Legend:
Experiment in all cases: log2 fold change, soluble protein after heating vs DMSO (PISA); higher = thermal stabilisation; K562 cells, 10 uM, 30 min; active = over 0.2 and 3.5 SD of the protein, either way, in both replicates (recomputed)
[1] = compound: NC(=O)Nc1cc(-c2cccc(F)c2)sc1C(=O)N[C@H]1CCCNC1
Summary of the method: (§1)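 K562 cells at 2×10^6 cells/mL were given 10 μM compound for 30 min. Aliquots then went through 3 min of heating across 48°C-58°C, were pooled, and were extracted in PBS with 0.5% NP-40 at 4°C, and the supernatant after 21,000xg for 90 min was quantified by TMTpro 16plex LC-MS/MS with channel sums equalised. Thermal stability relative to control samples, from duplicates, is given as log2 fold change.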

[2] = compound: NC(=O)c1cnc(N[C@@H]2CCCC[C@@H]2N)nc1Nc1cccc(-n2nccn2)c1
Summary of the method: as §1

[3] = compound: NC1(c2ccc(-c3nc4ccn5c(=O)[nH]nc5c4cc3-c3ccccc3)cc2)CCC1
Summary of the method: as §1

[4] = compound: NCC(=O)Nc1ccc(-n2nc(C(F)(F)F)cc2-c2ccc3c(ccc4ccccc43)c2)cc1
Summary of the method: as §1

entinostat = compound: Nc1ccccc1NC(=O)c1ccc(CNC(=O)OCc2cccnc2)cc1 [entinostat]
Summary of the method: as §1

vorinostat = compound: O=C(CCCCCCC(=O)Nc1ccccc1)NO [vorinostat]
Summary of the method: as §1

citarinostat = compound: O=C(CCCCCCNC(=O)c1cnc(N(c2ccccc2)c2ccccc2Cl)nc1)NO [citarinostat]
Summary of the method: as §1

silmitasertib = compound: O=C(O)c1ccc2c(c1)nc(Nc1cccc(Cl)c1)c1ccncc12 [silmitasertib]
Summary of the method: as §1

[5] = compound: O=C1NC(=O)C(c2cnc3ccccn23)=C1c1cn2c3c(cc(F)cc13)CN(C(=O)N1CCCCC1)CC2
Summary of the method: as §1

[6] = compound: c1cc(OCCN2CCCCC2)cc(-c2n[nH]c3ccc(-c4nnc[nH]4)cc23)c1
Summary of the method: as §1

Chain of UniProt Q9UPN7 (Q9UPN7 whole entry, looked up): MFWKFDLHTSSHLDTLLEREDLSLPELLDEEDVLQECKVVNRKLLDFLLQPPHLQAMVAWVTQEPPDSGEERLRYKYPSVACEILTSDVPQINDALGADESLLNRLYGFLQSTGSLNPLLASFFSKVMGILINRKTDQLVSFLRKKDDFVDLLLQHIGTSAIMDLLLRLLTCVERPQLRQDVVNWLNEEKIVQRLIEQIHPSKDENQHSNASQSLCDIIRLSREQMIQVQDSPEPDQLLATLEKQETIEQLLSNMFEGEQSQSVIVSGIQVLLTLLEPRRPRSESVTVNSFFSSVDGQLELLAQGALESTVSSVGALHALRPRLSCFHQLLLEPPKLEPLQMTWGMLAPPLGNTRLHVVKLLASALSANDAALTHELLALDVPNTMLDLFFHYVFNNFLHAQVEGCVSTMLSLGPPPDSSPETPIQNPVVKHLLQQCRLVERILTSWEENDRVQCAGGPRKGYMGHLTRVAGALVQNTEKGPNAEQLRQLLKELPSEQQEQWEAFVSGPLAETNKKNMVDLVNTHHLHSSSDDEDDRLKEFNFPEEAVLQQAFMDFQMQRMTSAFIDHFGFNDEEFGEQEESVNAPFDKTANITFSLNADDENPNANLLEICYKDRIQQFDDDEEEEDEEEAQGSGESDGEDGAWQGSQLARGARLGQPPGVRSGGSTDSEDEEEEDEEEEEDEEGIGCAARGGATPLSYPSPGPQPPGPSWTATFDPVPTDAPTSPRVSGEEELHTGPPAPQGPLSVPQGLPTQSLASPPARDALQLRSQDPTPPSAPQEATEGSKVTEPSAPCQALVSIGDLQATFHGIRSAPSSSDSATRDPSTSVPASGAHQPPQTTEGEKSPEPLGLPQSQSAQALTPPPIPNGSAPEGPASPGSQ
Chain of UniProt Q9UNM6 (Q9UNM6 whole entry, looked up): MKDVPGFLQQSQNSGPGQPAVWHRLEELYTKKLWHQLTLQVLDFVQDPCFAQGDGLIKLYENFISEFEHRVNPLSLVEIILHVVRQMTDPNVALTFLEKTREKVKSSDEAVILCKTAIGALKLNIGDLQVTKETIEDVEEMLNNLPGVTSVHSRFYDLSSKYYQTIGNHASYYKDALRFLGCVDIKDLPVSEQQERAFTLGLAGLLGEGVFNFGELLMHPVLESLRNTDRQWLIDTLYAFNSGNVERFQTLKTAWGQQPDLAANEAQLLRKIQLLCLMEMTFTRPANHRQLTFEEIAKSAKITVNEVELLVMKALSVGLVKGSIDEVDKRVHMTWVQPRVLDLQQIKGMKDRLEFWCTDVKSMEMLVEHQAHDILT
Chain of UniProt P35998 (P35998 whole entry, looked up): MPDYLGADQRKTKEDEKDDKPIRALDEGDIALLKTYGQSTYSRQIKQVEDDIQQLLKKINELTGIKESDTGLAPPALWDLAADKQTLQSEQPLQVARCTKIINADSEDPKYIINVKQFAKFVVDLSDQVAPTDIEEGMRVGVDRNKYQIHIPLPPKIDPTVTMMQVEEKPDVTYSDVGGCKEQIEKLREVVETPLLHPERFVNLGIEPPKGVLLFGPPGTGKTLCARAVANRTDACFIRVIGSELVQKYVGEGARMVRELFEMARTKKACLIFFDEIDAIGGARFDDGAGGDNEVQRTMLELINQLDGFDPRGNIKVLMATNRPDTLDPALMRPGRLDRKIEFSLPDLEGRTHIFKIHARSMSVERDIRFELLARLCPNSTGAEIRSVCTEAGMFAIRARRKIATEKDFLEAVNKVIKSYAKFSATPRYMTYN
Chain of UniProt P05771 (P05771 whole entry, looked up): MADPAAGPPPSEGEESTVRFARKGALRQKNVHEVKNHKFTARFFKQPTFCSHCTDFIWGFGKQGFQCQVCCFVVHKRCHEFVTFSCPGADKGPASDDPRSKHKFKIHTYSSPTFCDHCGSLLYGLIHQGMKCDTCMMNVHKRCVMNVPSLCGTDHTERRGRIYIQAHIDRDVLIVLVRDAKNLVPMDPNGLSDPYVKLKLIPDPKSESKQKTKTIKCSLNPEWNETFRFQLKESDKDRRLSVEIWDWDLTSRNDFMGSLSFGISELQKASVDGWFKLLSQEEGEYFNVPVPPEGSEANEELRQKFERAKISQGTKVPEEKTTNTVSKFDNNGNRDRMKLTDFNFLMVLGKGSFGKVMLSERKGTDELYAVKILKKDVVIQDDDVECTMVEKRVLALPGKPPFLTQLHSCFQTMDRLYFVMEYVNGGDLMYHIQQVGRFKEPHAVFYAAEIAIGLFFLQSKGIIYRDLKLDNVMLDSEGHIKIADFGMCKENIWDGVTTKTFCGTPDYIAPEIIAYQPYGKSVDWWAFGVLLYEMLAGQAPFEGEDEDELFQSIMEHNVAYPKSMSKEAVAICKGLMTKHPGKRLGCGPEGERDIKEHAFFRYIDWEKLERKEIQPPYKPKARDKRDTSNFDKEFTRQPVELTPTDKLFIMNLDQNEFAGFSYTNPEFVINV
Chain of UniProt P48556 (P48556 whole entry, looked up): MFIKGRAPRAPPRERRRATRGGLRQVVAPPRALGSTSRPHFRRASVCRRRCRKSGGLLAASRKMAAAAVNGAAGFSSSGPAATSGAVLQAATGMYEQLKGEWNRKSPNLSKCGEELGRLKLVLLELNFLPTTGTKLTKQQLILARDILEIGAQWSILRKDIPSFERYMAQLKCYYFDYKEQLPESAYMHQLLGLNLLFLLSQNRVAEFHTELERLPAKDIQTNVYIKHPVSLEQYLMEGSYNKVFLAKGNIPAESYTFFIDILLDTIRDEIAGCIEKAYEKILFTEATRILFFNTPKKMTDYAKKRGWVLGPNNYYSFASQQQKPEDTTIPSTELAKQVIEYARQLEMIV
Chain of UniProt O43164 (O43164 whole entry, looked up): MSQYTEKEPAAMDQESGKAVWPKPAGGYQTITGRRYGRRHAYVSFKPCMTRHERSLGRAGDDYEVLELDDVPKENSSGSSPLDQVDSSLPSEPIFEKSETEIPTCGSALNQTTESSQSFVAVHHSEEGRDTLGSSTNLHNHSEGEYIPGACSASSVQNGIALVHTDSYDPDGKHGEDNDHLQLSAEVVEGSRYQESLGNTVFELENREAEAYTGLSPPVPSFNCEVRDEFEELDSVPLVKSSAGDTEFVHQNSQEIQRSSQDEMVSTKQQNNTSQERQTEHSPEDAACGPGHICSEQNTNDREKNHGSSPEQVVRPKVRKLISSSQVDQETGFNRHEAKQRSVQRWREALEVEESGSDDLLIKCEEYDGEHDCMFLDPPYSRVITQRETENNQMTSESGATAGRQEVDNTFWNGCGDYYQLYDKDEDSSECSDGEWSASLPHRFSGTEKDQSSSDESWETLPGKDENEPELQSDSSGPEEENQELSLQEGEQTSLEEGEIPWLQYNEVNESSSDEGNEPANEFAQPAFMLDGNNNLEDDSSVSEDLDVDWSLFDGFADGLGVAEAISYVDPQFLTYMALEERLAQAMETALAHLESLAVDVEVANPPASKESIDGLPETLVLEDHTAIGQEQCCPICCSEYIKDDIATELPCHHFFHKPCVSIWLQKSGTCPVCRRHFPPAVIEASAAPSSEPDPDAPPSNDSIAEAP
Chain of UniProt Q9NR22 (Q9NR22 whole entry, looked up): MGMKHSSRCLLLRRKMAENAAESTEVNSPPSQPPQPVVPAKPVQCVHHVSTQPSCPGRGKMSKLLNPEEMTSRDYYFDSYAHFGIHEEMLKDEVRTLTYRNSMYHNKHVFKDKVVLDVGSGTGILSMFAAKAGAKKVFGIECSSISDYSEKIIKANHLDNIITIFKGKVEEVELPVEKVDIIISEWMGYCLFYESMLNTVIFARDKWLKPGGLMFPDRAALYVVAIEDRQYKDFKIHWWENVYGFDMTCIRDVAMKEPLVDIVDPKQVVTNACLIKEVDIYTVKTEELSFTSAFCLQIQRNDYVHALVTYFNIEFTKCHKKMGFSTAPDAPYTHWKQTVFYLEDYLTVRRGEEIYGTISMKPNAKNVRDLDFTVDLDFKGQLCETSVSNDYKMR
Chain of UniProt Q13200 (Q13200 whole entry, looked up): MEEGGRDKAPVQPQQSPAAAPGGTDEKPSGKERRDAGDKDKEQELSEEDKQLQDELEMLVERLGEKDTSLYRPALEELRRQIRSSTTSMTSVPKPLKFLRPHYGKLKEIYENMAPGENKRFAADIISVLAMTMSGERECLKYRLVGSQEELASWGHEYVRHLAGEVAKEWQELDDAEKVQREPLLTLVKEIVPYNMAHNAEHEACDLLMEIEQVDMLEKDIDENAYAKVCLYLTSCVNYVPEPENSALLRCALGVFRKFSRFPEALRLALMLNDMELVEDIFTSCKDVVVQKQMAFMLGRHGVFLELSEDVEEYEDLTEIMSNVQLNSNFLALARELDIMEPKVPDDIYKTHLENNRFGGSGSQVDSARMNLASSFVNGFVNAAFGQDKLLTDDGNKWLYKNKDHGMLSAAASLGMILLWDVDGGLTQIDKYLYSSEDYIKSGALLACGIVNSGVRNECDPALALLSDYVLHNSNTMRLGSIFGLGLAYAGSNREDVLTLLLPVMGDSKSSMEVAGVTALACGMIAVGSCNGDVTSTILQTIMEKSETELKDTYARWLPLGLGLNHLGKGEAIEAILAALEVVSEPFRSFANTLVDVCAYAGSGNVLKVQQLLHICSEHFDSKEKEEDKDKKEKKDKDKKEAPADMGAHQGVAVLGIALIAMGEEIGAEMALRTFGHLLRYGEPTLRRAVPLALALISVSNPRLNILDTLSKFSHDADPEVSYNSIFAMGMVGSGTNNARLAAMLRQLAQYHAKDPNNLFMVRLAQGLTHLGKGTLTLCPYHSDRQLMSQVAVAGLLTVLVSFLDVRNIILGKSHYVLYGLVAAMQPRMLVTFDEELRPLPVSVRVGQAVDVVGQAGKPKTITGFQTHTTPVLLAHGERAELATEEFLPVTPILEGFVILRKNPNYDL
Chain of UniProt O95997 (O95997 whole entry, looked up): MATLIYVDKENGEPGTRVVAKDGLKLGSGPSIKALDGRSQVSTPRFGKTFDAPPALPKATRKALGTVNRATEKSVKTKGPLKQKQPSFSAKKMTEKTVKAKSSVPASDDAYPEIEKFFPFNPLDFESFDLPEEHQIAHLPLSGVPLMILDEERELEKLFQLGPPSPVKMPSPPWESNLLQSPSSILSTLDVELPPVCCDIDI

Row | Target | log2 fold change [1] | log2 fold change [2] | log2 fold change [3] | log2 fold change [4] | log2 fold change (entinostat) | log2 fold change (vorinostat) | log2 fold change (citarinostat) | log2 fold change (silmitasertib) | log2 fold change [5] | log2 fold change [6]
1 | PSMD5 (UniProt Q16401) | -0.001 | 0.009 | -0.094 | -0.009 | 0.01 | 0.008 | 0.033 | 0.038 | -0.032 | -0.009
2 | PSMD8 (UniProt P48556) | -0.035 | 0.042 | -0.07 | 0.009 | -0.009 | 0.016 | -0.015 | 0.007 | 0.019 | -0.101
3 | PXK (UniProt Q7Z7A4) | -0.057 | -0.044 | -0.279 (active) | -0.073 | 0.014 | 0.018 | 0.021 | -0.002 | -0.043 | 0.008
4 | POLR2M (UniProt P0CAP2) | -0.03 | 0.035 | -0.045 | -0.085 | -0.032 | -0.091 | -0.019 | 0.043 | 0.009 | -0.008
5 | PRMT3 (UniProt O60678) | 0.042 | -0.05 | -0.187 | -0.034 | 0.055 | 0.041 | 0.042 | -0.023 | -0.027 | -0.027
6 | PLCG1 isoform 2 (UniProt P19174) | 0.01 | -0.193 | -0.197 | -0.109 | 0.04 | -0.003 | 0.059 | 0.01 | 0 | -0.066
7 | PJA2 (UniProt O43164) | -0.006 | -0.047 | -0.049 | 0.029 | 0.004 | -0.001 | -0.005 | 0.026 | -0.059 | -0.075
8 | PRKCB isoform 2 (UniProt P05771) | -0.052 | -0.037 | -0.118 | -0.058 | 0.045 | 0.02 | 0.041 | 0.032 | -0.051 | 0.02
9 | PTTG1 (UniProt O95997) | -0.006 | -0.098 | -0.015 | -0.071 | 0.035 | -0.043 | 0.027 | -0.002 | -0.023 | -0.128
10 | PELP1 (UniProt Q8IZL8) | 0.071 | -0.068 | -0.046 | 0.071 | -0.022 | -0.003 | 0.038 | 0.078 | -0.084 | -0.027
11 | PDCD4 (UniProt Q53EL6) | -0.001 | 0.011 | -0.087 | -0.064 | -0.044 | 0.042 | 0.059 | 0.145 | -0.041 | 0.092
12 | PTPA (UniProt A6PVN8) | -0.015 | -0.057 | -0.062 | -0.003 | -0.04 | 0.099 | -0.098 | 0.266 | 0.05 | -0.05
13 | PNPLA2 (UniProt Q96AD5) | -0.075 | -0.01 | -0.05 | -0.004 | 0.078 | 0.192 | 0.087 | 0.065 | 0.012 | -0.138
14 | PPP6R1 (UniProt Q9UPN7) | 0.023 | -0.066 | -0.09 | 0.011 | -0.018 | 0.023 | 0.054 | 0.013 | -0.055 | -0.05
15 | PSMC2 (UniProt P35998) | 0.014 | -0.013 | 0.026 | 0.091 | -0.025 | -0.018 | -0.04 | -0.015 | 0.087 | -0.086
16 | PDCD6 (UniProt O75340) | -0.066 | -0.08 | 0.117 | -0.106 | 0.081 | 0.028 | 0.064 | -0.022 | -0.096 | -0.024
17 | POLR3B (UniProt Q9NW08) | -0.05 | 0.017 | -0.124 | -0.009 | -0.014 | 0.088 | -0.022 | 0.111 | 0.104 | -0.047
18 | PKN2 (UniProt Q16513) | -0.055 | -0.134 | -0.051 | -0.021 | 0.105 | 0.023 | 0.073 | 0.01 | -0.008 | -0.086
19 | PTMA (UniProt P06454) | 0.279 | 0.2 | 0.217 | 0.157 | 0.052 | -0.026 | -0.018 | -0.628 (active) | 0.021 | 0.099
20 | PKN1 isoform 2 (UniProt Q16512) | -0.508 (active) | -0.141 | -0.118 | -0.128 | 0.039 | 0.042 | 0.024 | 0.024 | -0.131 | -0.157
21 | PTPN12 (UniProt Q05209) | 0.037 | -0.023 | -0.1 | -0.012 | 0.038 | -0.01 | 0.019 | 0.163 | 0.014 | -0.015
22 | PSMD13 (UniProt Q9UNM6) | -0.049 | 0.015 | -0.044 | 0.006 | -0.018 | 0.001 | -0.017 | 0.033 | 0.044 | -0.108
23 | PPP2R5A (UniProt Q15172) | 0.098 | 0.009 | -0.254 (active) | -0.013 | 0.094 | 0.106 | 0.114 | -0.059 | -0.044 | -0.021
24 | PRKAA1 isoform 2 (UniProt Q13131) | -0.141 | -0.009 | -0.049 | -0.007 | 0.002 | 0.052 | 0.044 | -0.006 | -0.007 | -0.056
25 | PSMD2 (UniProt Q13200) | -0.018 | 0.012 | 0.005 | 0.038 | -0.024 | 0.01 | -0.006 | -0.018 | 0.03 | -0.082
26 | PRMT8 (UniProt Q9NR22) | 0.403 (active) | -0.149 | -0.118 | -0.054 | 0.21 | 0.029 | -0.031 | -0.039 | -0.057 | -0.006
27 | PSPC1 (UniProt Q8WXF1) | -0.001 | -0.039 | 0.021 | -0.027 | -0.014 | 0.14 | 0.067 | -0.032 | -0.074 | -0.057
28 | PSME4 (UniProt Q14997) | 0.047 | -0.054 | -0.204 | -0.03 | 0.011 | 0.127 | 0.047 | -0.007 | 0.02 | -0.092
29 | PFAS (UniProt O15067) | 0.06 | -0.075 | -0.012 | -0.054 | 0.134 | 0.042 | 0.049 | -0.119 | -0.052 | 0.142
30 | PRKAB1 (UniProt Q9Y478) | -0.015 | 0.186 | -0.015 | 0.035 | 0.056 | 0.063 | 0.089 | 0 | -0.036 | -0.067
